Experimental data from the supplement of paper PMC7411054.
Where a name gives a salt, the structure may show the parent alone.

Experiments:
Conditions in all cases: treatment time: 24 h
A549-ACTB-RAB5A [1] = assay: lowest phenotypically active concentration; higher = less potent
How it was run: (§1)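 Each of fifteen gene-edited A549, HepG2 and WPMY1 reporter lines, marked with BFP for segmentation and GFP and RFP/FusionRed, was treated in four wells at 0.3, 1, 3 or 9 µM for 24 h prior to live imaging. Normalisation of per-well live-cell features used solvent control wells. Deviation needed ≥3 of 4 wells beyond the 95th percentile of control Euclidean distances, and reproducibility needed a median replicate Pearson correlation above the 95th percentile of non-replicates. Both were required for phenotypic activity.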

A549-CANX-COX4 [2] = assay: as above
How it was run: as §1

A549-GM130-SQSTM1 [3] = assay: as above
How it was run: as §1

HepG2-TP53BP1-CLTA [4] = assay: as above
How it was run: as §1

HepG2-TUBA1B-RELA [5] = assay: as above
How it was run: as §1

A549-ACTB-RAB5A [6] = assay: phenotypically active (imaging signature differs from DMSO and reproducible) at any of 0.3-9 uM (binary (1 = active, 0 = inactive)); higher = active
How it was run: as §1

A549-CANX-COX4 [7] = assay: as above
How it was run: as §1

A549-GM130-SQSTM1 [8] = assay: as above
How it was run: as §1

A549-TP53BP1-CLTA = assay: as above
How it was run: as §1

A549-TUBA1B-RELA = assay: as above
How it was run: as §1

HepG2-ACTB-RAB5A = assay: as above
How it was run: as §1

HepG2-CANX-COX4 = assay: as above
How it was run: as §1

HepG2-GM130-SQSTM1 = assay: as above
How it was run: as §1

HepG2-TP53BP1-CLTA [9] = assay: as above
How it was run: as §1

HepG2-TUBA1B-RELA [10] = assay: as above
How it was run: as §1

WPMY1-ACTB-RAB5A = assay: as above
How it was run: as §1

WPMY1-CANX-COX4 = assay: as above
How it was run: as §1

WPMY1-GM130-SQSTM1 = assay: as above
How it was run: as §1

WPMY1-TP53BP1-CLTA = assay: as above
How it was run: as §1

WPMY1-TUBA1B-RELA = assay: as above
How it was run: as §1

Row | Compound | lowest phenotypically active concentration (A549-ACTB-RAB5A [1]) [µM] | lowest phenotypically active concentration (A549-CANX-COX4 [2]) [µM] | lowest phenotypically active concentration (A549-GM130-SQSTM1 [3]) [µM] | lowest phenotypically active concentration (HepG2-TP53BP1-CLTA [4]) [µM] | lowest phenotypically active concentration (HepG2-TUBA1B-RELA [5]) [µM] | phenotypically active (A549-ACTB-RAB5A [6]) | phenotypically active (A549-CANX-COX4 [7]) | phenotypically active (A549-GM130-SQSTM1 [8]) | phenotypically active (A549-TP53BP1-CLTA) | phenotypically active (A549-TUBA1B-RELA) | phenotypically active (HepG2-ACTB-RAB5A) | phenotypically active (HepG2-CANX-COX4) | phenotypically active (HepG2-GM130-SQSTM1) | phenotypically active (HepG2-TP53BP1-CLTA [9]) | phenotypically active (HepG2-TUBA1B-RELA [10]) | phenotypically active (WPMY1-ACTB-RAB5A) | phenotypically active (WPMY1-CANX-COX4) | phenotypically active (WPMY1-GM130-SQSTM1) | phenotypically active (WPMY1-TP53BP1-CLTA) | phenotypically active (WPMY1-TUBA1B-RELA)
1 | N#CC[C@@H](C1CCCC1)n1cc(-c2ncnc3[nH]ccc23)cn1 [ruxolitinib-(S)] | 3 | 9 | 9 | 9 | 9 | 1 (active) | 1 (active) | 1 (active) | 1 (active) | 1 (active) | 0 (inactive) | 1 (active) | 1 (active) | 1 (active) | 1 (active) | 1 (active) | 1 (active) | 0 (inactive) | 0 (inactive) | 1 (active)
2 | O=C1NCCN1CCN1CCC(c2cn(-c3ccc(F)cc3)c3ccc(Cl)cc23)CC1 [sertindole] | 3 | 3 | 3 | 3 | 3 | 1 (active) | 1 (active) | 1 (active) | 1 (active) | 1 (active) | 1 (active) | 1 (active) | 1 (active) | 1 (active) | 1 (active) | 1 (active) | 1 (active) | 1 (active) | 1 (active) | 1 (active)
3 | O=C1/C(=C\c2ccncc2)CCC/C1=C\c1ccncc1 | 3 | 3 | 3 | 3 | 3 | 1 (active) | 1 (active) | 1 (active) | 0 (inactive) | 0 (inactive) | 1 (active) | 1 (active) | 1 (active) | 1 (active) | 1 (active) | 1 (active) | 1 (active) | 1 (active) | 1 (active) | 1 (active)
4 | O=C(Nc1ccccc1)c1cc([N+](=O)[O-])ccc1Cl | 9 | 9 | 9 |  |  | 1 (active) | 1 (active) | 1 (active) | 0 (inactive) | 1 (active) | 1 (active) | 0 (inactive) | 0 (inactive) | 0 (inactive) | 0 (inactive) | 0 (inactive) | 1 (active) | 0 (inactive) | 0 (inactive) | 0 (inactive)
5 | CC/C(=C(/c1ccccc1)c1ccc(OCCN(C)C)cc1)c1ccccc1 [tamoxifen] | 3 | 9 | 3 | 9 | 3 | 1 (active) | 1 (active) | 1 (active) | 0 (inactive) | 1 (active) | 1 (active) | 0 (inactive) | 1 (active) | 1 (active) | 1 (active) | 1 (active) | 1 (active) | 1 (active) | 1 (active) | 1 (active)
6 | Cc1cc2c(F)c(Oc3ncnn4cc(OC[C@@H](C)OC(=O)[C@H](C)N)c(C)c34)ccc2[nH]1 [brivanib-alaninate] | 9 | 9 | 9 | 3 | 9 | 1 (active) | 1 (active) | 1 (active) | 1 (active) | 0 (inactive) | 1 (active) | 1 (active) | 1 (active) | 1 (active) | 1 (active) | 1 (active) | 1 (active) | 1 (active) | 1 (active) | 1 (active)
7 | CCCOc1ccc(CCc2nc3cc(-c4c(C)noc4C)ccc3n2CCN2CCOCC2)cc1 | 9 | 9 |  | 9 |  | 1 (active) | 1 (active) | 0 (inactive) | 0 (inactive) | 0 (inactive) | 1 (active) | 1 (active) | 0 (inactive) | 1 (active) | 0 (inactive) | 0 (inactive) | 0 (inactive) | 0 (inactive) | 0 (inactive) | 0 (inactive)
8 | COc1ccc(-c2cc(=O)c3c(O)cc(O)cc3o2)cc1O [Diosmetin] | 9 | 9 | 9 |  | 9 | 1 (active) | 1 (active) | 1 (active) | 0 (inactive) | 1 (active) | 0 (inactive) | 0 (inactive) | 0 (inactive) | 0 (inactive) | 1 (active) | 0 (inactive) | 1 (active) | 0 (inactive) | 1 (active) | 1 (active)
9 | Nc1nccc(-c2ccc3noc(-c4ccc(Cl)cc4)c3c2)n1 [PIM-1 Inhibitor 2] | 3 | 9 | 3 | 9 |  | 1 (active) | 1 (active) | 1 (active) | 1 (active) | 0 (inactive) | 0 (inactive) | 0 (inactive) | 0 (inactive) | 1 (active) | 0 (inactive) | 1 (active) | 1 (active) | 1 (active) | 1 (active) | 1 (active)
10 | C=C1C(=O)O[C@@H]2C=C(C)CCC=C(C)CC[C@@H]12 [Costunolide] | 9 | 9 |  | 9 |  | 1 (active) | 1 (active) | 0 (inactive) | 0 (inactive) | 0 (inactive) | 1 (active) | 1 (active) | 1 (active) | 1 (active) | 0 (inactive) | 1 (active) | 0 (inactive) | 1 (active) | 1 (active) | 1 (active)
11 | CN(C)c1ccc(/C=C2\C(=O)Nc3ccccc32)cc1 | 9 | 9 | 3 | 9 | 9 | 1 (active) | 1 (active) | 1 (active) | 1 (active) | 1 (active) | 0 (inactive) | 0 (inactive) | 1 (active) | 1 (active) | 1 (active) | 1 (active) | 1 (active) | 1 (active) | 1 (active) | 0 (inactive)
12 | C[C@@H]1C[C@H]2[C@@H]3CCC4=CC(=O)C=C[C@]4(C)[C@@]3(Cl)[C@@H](O)C[C@]2(C)[C@@]1(OC(=O)c1ccco1)C(=O)CCl [mometasone furoate] | ≤ 0.3 | ≤ 0.3 | ≤ 0.3 |  |  | 1 (active) | 1 (active) | 1 (active) | 1 (active) | 1 (active) | 0 (inactive) | 0 (inactive) | 0 (inactive) | 0 (inactive) | 0 (inactive) | 0 (inactive) | 0 (inactive) | 1 (active) | 0 (inactive) | 0 (inactive)
13 | C/C(=N/NC(=N)N)c1ccc(NC(=O)Nc2ccc(/C(C)=N/NC(=N)N)cc2)cc1 | 3 | 9 | 9 | 9 | 3 | 1 (active) | 1 (active) | 1 (active) | 0 (inactive) | 1 (active) | 1 (active) | 1 (active) | 1 (active) | 1 (active) | 1 (active) | 1 (active) | 1 (active) | 1 (active) | 0 (inactive) | 0 (inactive)
14 | C[C@@H](Nc1ncnc2[nH]c(-c3ccc(O)cc3)cc12)c1ccccc1 [PKI 166 hydrochloride] | 3 | 3 | 3 | 9 | 9 | 1 (active) | 1 (active) | 1 (active) | 1 (active) | 1 (active) | 0 (inactive) | 1 (active) | 0 (inactive) | 1 (active) | 1 (active) | 1 (active) | 1 (active) | 1 (active) | 1 (active) | 1 (active)
15 | Cc1cccc(C)c1OCC(=O)N[C@@H](Cc1ccccc1)[C@@H](O)C[C@H](Cc1ccccc1)NC(=O)[C@H](C(C)C)N1CCCNC1=O [lopinavir] | 9 | 9 |  |  | 9 | 1 (active) | 1 (active) | 0 (inactive) | 0 (inactive) | 0 (inactive) | 1 (active) | 0 (inactive) | 0 (inactive) | 0 (inactive) | 1 (active) | 0 (inactive) | 1 (active) | 0 (inactive) | 0 (inactive) | 0 (inactive)
16 | CCc1cncnc1N1CCN(Cc2nc3cc(C(F)(F)F)ccc3[nH]2)CC1 | 3 | 9 | 9 | 9 | 3 | 1 (active) | 1 (active) | 1 (active) | 0 (inactive) | 0 (inactive) | 1 (active) | 1 (active) | 1 (active) | 1 (active) | 1 (active) | 0 (inactive) | 0 (inactive) | 0 (inactive) | 0 (inactive) | 1 (active)
